Measured values published in PubChem BioAssay (NCATS).
Records with an inconclusive call do not appear. Calls of active or inactive are those of the source. Unless noted, calls follow the shape of the dose curve; as a rule, active = well fitted curve in the direction sought with a large enough effect; inconclusive = small, poorly fitted or top-dose-only effect, or another doubt; inactive = no such curve, though single readings can be large; an effect the other way counts as inactive or inconclusive.

Tests used:
[1] = biological target: T1, Hexokinase-4 (Homo sapiens) + Glucokinase regulatory protein (Homo sapiens) (UniProt P35557+Q14397); experiment: qHTS assay for inhibitors of recombinant human GCK-GKRP interaction: Diaphorase-coupled assay (AID 743205)
Outline: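 GST-GCK (10 nM) with FLAG-GKRP (10 nM), 5 mM glucose and 0.4 mM ATP in pH 7.6 Hepes; compounds preincubated 20 min with substrate. G6PDH/diaphorase coupling converts resazurin to resorufin, read kinetically (ex 525/em 590 nm) for 30 min.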

[2] = biological target: T1, Hexokinase-4 (Homo sapiens) + Glucokinase regulatory protein (Homo sapiens); experiment: qHTS assay for inhibitors of recombinant human GCK-GKRP interaction: ADP-Glo assay (AID 743206);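 also: plate controls were DMSO plus enzyme for no effect and no enzyme for full effect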
Outline: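 Pin-transferred compounds meet a 15 nM GST-GCK/15 nM FLAG-GKRP/2 uM S6P mix (dispense concentrations). ATP is then added to 0.4 mM final with 5 mM glucose, and the reaction runs 60 min at room temperature. ADP is quantified luminescently.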

[3] = biological target: T1, Hexokinase-4 (Homo sapiens) + Glucokinase regulatory protein (Homo sapiens); experiment: qHTS assay for inhibitors of recombinant human GCK-GKRP interaction: HTRF assay (AID 743207);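 also: 0% = DMSO with GCK present and -100% = DMSO wells lacking GCK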
Outline: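 GST-GCK and FLAG-GKRP (5 nM each) were combined with 2 uM S6P in pH 7.1 Hepes/MgCl2/KCl/DTT buffer, then compound and anti-FLAG XL665/anti-GST K antibodies were added. After 60 min at room temperature, HTRF 665/615 nm emission was read.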

[4] = qHTS Assay for Identifying Gametocytocidal Compounds (AID 743244); also: potency is read from the fitted curve at half-maximal effect;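 as to max response: % is scaled to controls: 0 for no effect and ±100 for the full control effect; actives lower the fluorescent signal which means gametocytes are killed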; conditions: P. falciparum 3D7 stage III-V gametocytes, alamarBlue, 72 h; max response: stronger effect = lower value
Outline: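 In this qHTS viability screen, late-stage 3D7 gametocytes are incubated with compound for 72 h, then with alamarBlue for 24 h; reduced resorufin fluorescence marks killing.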

[5] = qHTS assay for measurement of the activity of small molecule inhibitors on Zika virus induced Caspase-3 activity in human iPSC derived neural progenitor cells (hNPCs) (AID 1224857); also: % of control where 0% means no effect; nearly all actives have a fitted effect of over 65% in size
Outline: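 In medium with heparin 2 ug/ml and cyclopamine 2 uM, hNPCs (350 cells/well) received compound for one hour and then Zika virus at 2 FFU/cell; caspase activity was measured by Caspase-Glo 3/7 luminescence 6 h post-infection.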

[6] = qHTS assay for measurement of the activity of small molecule inhibitors on Zika virus induced Caspase-3 activity in human astrocytoma cells (AID 1224859);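 also: plate controls were ZIKV-infected untreated cells for no effect and uninfected cells for full effect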
Outline: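 A cell-based luminescent caspase-3/7 assay used SNB-19 cells infected with ZIKV (2 FFU/cell) for 6 h following 1 h compound pretreatment.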

[7] = Natriuretic polypeptide receptor (hNpr1) antagonism - Pilot counterscreen GloSensor control cell line (AID 1347045; calls by dose curve; also: % is scaled to controls: 0 for no effect and ±100 for the full control effect)
Outline: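 HEK293 cGMP-sensor cells; 2% GloSensor reagent 2 h RT; LOPAC compounds in 1:5 titrations 30-50 min; 50 uM SNP 20 min; luminescence pre-read and post-read.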

[8] = biological target: Atrial natriuretic peptide receptor 1 (Homo sapiens) (UniProt P16066); experiment: Natriuretic polypeptide receptor (hNpr1) antagonism - Pilot screen (AID 1347049; calls by dose curve;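 also: HEK293 cells with hNpr1 and GloSensor cGMP luciferase stimulated by 0.1 nM hNppA; agonist-evoked cGMP luminescence read 20 min after hNppA addition; % is scaled to controls: 0 for no effect and ±100 for the full control effect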)
Outline: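 Receptor antagonism read as cGMP-dependent luminescence in hNpr1/pGS-40F HEK293 cells: pre-read after 30 min compound exposure, post-read 20 min after hNppA agonist at 0.1 nM final, all at room temperature, protected from light; A-71915 titration as control.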

[9] = biological target: Atrial natriuretic peptide receptor 2 (Homo sapiens) (UniProt P20594); experiment: Natriuretic polypeptide receptor (hNpr2) antagonism - Pilot subtype selectivity assay (AID 1347050; calls by dose curve; also: % is scaled to controls: 0 for no effect and ±100 for the full control effect)
Outline: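 Antagonist mode: compounds (LOPAC1280, seven 1:5 dilutions) added 30 min before 1 nM hNppC stimulation of hNpr2-HEK293 cGMP-sensor cells; luminescence read before and 20 min after agonist at ambient temperature.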

[10] = qHTS profiling for inhibitors of Plasmodium falciparum (3D7) proliferation (AID 743322);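 also: infected erythrocytes exposed to compound for 72 h before lysis; 100% = DMSO vehicle wells and 0% = 0.29 µM artemisinin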; conditions: P. falciparum 3D7 proliferation; at 28.7 µM (top of the series)
Outline: (§1)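 Parasite DNA was quantified by SYBR Green I fluorescence (ex 485, em 535 nm) after overnight lysis in saponin/Triton buffer at room temperature. Cultures at 0.3% parasitemia and 2.5% hematocrit were first exposed to compound for 72 h at 37 C; signals were normalised to artemisinin (0.29 uM) and vehicle wells.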

[11] = qHTS profiling for inhibitors of Plasmodium falciparum (DD2) proliferation (AID 743323; call rule not given here); conditions: lower = more inhibition; at 28.7 µM (top of the series)
Outline: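 P. falciparum Dd2-infected erythrocytes (0.3% parasitemia, 2.5% hematocrit) exposed 72 h at 37 C, 5% CO2. Lysis with SYBR Green, overnight at room temperature, fluorescence 485/535 nm; normalized to 0.29 uM artemisinin and DMSO.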

[12] = qHTS profiling for inhibitors of Plasmodium falciparum (HB3) proliferation (AID 743324); conditions: Plasmodium falciparum HB3 blood-stage proliferation; at 28.7 µM (top of the series);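 also: 100% = DMSO vehicle wells and 0% = artemisinin-treated control wells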
Outline: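 SYBR Green fluorescence (485 ex/535 em) of lysed cultures, incubated overnight at room temperature in the dark, quantifies parasite DNA. Infected erythrocytes at 0.3% parasitemia and 2.5% hematocrit were exposed 72 h; values normalized to DMSO and 0.29 uM artemisinin controls.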

[13] = qHTS assay for cell viability of HEK293 cells (AID 743288); conditions: ATP luminescence (CellTiter-Glo), 18 h; max response: stronger effect = lower value; also: % is scaled to controls: 0 for no effect and ±100 for the full control effect; nearly all actives have a fitted effect of over 50% in size
Outline: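 After 18 h compound exposure at 37 C, parental HEK293 cells (2,000/well) are lysed with CellTiter-Glo and luminescence is read following 30 min at room temperature.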

[14] = qHTS assay for cell viability of the p53RE-bla HCT-116 cell line (AID 743292); also: nearly all actives have a fitted effect of over 55% in size; also: potency is read from the fitted curve at half-maximal effect
Outline: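 Compound-exposed HCT-116 (p53RE-bla) cells, 4,000 per well, were kept 16 h at 37 C following a 5 h preincubation. Cell number was estimated from total ATP by CellTiter-Glo luminescence read after 30 min at room temperature.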

[15] = qHTS profiling of the MIPE4 collection as inhibitors of Plasmodium falciparum (3D7) proliferation (AID 743344; call rule not given here;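 also: scaled between DMSO vehicle wells and 0.29 µM artemisinin as full inhibition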); conditions: P. falciparum 3D7 in erythrocytes, SYBR Green DNA fluorescence, 72 h; at 28.5 µM (top of the series)
Outline: as §1

[16] = qHTS profiling of the MIPE4 collection as inhibitors of Plasmodium falciparum (DD2) proliferation (AID 743345; call rule not given here); conditions: P. falciparum Dd2 in erythrocytes, SYBR Green DNA, 72 h; at 28.5 µM (top of the series)
Outline: as §1

[17] = qHTS profiling of the MIPE4 collection as inhibitors of Plasmodium falciparum (DD2) proliferation (Rep 2) (AID 743346; call rule not given here); conditions: P. falciparum Dd2 in erythrocytes, SYBR Green DNA, 72 h; at 28.5 µM (top of the series)
Outline: as §1

[18] = qHTS profiling of the MIPE4 collection as inhibitors of Plasmodium falciparum (HB3) proliferation (AID 743347; call rule not given here;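 also: plate controls were DMSO vehicle wells for no effect and artemisinin wells for full effect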); conditions: P. falciparum HB3 in erythrocytes, SYBR Green DNA, 72 h; at 28.5 µM (top of the series)
Outline: as §1

Atrial natriuretic peptide receptor 1 (Homo sapiens), sequence (P16066 whole entry, looked up): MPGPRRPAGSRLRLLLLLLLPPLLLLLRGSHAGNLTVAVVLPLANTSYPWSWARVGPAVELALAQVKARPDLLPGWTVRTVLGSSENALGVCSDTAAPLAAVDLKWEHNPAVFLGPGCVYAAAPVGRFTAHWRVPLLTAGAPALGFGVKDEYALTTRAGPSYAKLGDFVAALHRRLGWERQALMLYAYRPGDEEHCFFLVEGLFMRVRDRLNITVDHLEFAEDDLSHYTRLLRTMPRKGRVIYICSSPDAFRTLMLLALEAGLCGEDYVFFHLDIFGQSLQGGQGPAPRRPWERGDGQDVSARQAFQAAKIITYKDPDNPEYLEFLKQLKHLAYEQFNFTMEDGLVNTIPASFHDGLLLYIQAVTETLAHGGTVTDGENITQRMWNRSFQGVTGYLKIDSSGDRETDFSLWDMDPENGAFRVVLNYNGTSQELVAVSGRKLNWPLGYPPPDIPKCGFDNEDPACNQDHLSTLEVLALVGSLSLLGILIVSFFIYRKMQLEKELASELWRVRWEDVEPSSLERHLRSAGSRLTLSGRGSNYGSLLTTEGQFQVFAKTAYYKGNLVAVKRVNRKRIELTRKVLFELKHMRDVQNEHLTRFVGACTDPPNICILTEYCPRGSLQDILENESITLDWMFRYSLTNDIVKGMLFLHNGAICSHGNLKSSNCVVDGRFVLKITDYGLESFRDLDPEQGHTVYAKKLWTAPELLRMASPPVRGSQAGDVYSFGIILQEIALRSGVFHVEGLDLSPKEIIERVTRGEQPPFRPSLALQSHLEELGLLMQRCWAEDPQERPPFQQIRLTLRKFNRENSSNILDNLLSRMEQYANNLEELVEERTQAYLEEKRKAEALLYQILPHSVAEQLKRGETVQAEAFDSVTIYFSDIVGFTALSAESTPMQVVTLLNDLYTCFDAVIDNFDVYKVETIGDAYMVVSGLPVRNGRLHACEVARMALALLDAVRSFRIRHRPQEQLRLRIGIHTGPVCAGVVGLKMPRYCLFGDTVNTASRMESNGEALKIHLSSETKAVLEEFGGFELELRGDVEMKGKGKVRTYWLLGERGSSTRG
T1 sequence (P35557 whole entry, looked up): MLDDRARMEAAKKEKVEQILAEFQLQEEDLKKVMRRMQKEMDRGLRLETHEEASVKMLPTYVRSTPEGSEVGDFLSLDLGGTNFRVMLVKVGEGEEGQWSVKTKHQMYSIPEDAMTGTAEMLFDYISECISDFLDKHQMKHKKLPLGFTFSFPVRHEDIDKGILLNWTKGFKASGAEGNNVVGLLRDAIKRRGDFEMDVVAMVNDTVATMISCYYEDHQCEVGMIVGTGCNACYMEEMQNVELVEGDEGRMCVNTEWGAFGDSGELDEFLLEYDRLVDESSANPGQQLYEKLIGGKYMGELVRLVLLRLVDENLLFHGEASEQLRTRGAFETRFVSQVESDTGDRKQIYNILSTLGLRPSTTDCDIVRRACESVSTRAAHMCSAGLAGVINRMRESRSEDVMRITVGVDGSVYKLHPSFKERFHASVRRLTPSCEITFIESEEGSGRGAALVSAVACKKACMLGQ
T1 sequence (Q14397 whole entry, looked up): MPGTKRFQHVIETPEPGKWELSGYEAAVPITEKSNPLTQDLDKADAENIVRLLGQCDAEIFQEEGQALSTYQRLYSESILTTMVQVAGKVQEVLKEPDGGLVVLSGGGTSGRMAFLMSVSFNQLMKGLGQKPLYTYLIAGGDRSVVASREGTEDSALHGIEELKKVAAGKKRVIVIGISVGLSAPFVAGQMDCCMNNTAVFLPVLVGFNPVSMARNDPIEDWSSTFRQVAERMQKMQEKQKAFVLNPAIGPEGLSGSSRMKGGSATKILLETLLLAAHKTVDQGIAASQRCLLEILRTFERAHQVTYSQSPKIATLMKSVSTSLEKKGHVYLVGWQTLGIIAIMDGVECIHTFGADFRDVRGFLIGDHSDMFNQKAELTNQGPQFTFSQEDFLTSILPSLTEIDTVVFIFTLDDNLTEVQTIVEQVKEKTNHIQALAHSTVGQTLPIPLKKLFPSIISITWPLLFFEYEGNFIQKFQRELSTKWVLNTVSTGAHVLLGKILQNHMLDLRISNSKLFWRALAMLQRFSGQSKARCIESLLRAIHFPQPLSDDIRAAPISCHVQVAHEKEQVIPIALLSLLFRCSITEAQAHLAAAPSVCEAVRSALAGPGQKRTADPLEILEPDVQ
Atrial natriuretic peptide receptor 2 (Homo sapiens), sequence (P20594 whole entry, looked up): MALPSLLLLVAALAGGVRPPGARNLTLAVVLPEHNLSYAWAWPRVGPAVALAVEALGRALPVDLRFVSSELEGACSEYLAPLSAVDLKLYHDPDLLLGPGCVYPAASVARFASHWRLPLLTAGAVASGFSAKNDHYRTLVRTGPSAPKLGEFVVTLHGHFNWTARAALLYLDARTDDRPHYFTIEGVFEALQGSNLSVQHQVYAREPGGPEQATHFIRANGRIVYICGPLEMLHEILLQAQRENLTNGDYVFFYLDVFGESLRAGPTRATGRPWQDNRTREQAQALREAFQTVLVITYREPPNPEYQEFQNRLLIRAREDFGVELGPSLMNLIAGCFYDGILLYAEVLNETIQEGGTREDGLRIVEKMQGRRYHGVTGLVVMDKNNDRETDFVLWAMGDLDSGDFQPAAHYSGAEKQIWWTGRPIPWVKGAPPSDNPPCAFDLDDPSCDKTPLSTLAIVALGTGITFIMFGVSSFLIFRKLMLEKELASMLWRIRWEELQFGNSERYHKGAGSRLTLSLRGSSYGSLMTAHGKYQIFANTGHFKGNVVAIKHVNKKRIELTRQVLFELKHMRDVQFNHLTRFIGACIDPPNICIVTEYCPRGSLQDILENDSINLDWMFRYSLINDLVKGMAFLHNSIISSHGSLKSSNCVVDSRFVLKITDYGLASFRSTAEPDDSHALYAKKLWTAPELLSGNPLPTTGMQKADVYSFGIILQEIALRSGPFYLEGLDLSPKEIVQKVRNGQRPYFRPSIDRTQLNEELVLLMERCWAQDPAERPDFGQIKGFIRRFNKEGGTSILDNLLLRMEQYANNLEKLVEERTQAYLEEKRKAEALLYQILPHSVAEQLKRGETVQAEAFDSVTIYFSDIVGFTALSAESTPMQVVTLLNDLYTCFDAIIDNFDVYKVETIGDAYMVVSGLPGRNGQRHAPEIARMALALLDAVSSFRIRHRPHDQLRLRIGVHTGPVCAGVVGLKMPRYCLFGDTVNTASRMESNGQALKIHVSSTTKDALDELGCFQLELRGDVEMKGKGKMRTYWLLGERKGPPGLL

Cn1c(=O)[nH]c2ncn(C)c2c1=O
inactive: Potency [1] | Potency [2] | Potency [3] | max response [4] 2.01% | Potency [5] | Potency [6] | Potency [7] | Potency [8] | Potency [9]

CC(=O)NNC(=O)N1Cc2ccccc2Oc2ccc(Cl)cc21
inactive: Potency [1] | Potency [3] | max response [4] 7.75% | Potency [5] | Potency [6] | Potency [7] | Potency [8] | Potency [9]

C=CC1(C)CC(=O)C2(O)C(C)(O1)C(OC(C)=O)C(O)C1C(C)(C)CCC(O)C12C (stereo unspecified)
inactive: Potency [1] | Potency [2] | Potency [3] | max response [4] 15.4% | Potency [5] | Potency [6] | Potency [7] | Potency [8] | Potency [9]

NC(N)=NC(N)=Nc1cccc(Cl)c1
inactive: Potency [1] | Potency [3] | max response [4] 35.4% | Potency [5] | Potency [6] | Potency [7] | Potency [8] | Potency [9]

Cc1cccc(C)c1OCC(N)C(C)C (stereo unspecified)
-0.502%: remaining parasite growth % (stronger effect = lower value) [10]
-0.0581%: activity, percent of control [11]
-0.0097%: remaining proliferation (% of control), lower = more inhibition [12]
active: Potency [4] 23.5 µM
inactive: Potency [1] | Potency [2] | Potency [3] | Potency [5] | Potency [6] | Potency [7] | Potency [8] | Potency [9]

CC#CCOC(=O)c1c(C)nc2sc3c(c2c1N)CCC(O)C3 (stereo unspecified)
inactive: Potency [1] | Potency [2] | max response [4] -7.3% | Potency [5] | Potency [6] | Potency [7] | Potency [8] | Potency [9]

CSc1nc(N)c2ncn([C@@H]3O[C@H](COP(=O)(O)OP(=O)(O)O)C(O)[C@H]3O)c2n1 (stereo partly specified)
inactive: Potency [1] | Potency [2] | max response [4] 18.1% | Potency [5] | Potency [6] | Potency [7] | Potency [8] | Potency [9]

CCCCC[C@H](CC(=O)NO)C(=O)N[C@H](C(=O)N1CCC[C@H]1CO)C(C)C
inactive: Potency [1] | Potency [3] | max response [4] 14.1% | Potency [5] | Potency [6] | Potency [7] | Potency [8] | Potency [9]

NCC(O)(CS(=O)(=O)O)c1ccc(Cl)cc1 (stereo unspecified)
inactive: Potency [1] | Potency [3] | max response [4] -5.75% | Potency [5] | Potency [6] | Potency [7] | Potency [8] | Potency [9]

COc1ccc2c(c1)c(CC(=O)O)c(C)n2Cc1ccc(Cl)cc1
inactive: Potency [1] | Potency [3] | max response [4] -11.4% | Potency [5] | Potency [6] | Potency [7] | Potency [8] | Potency [9]

COC(=O)C(C)(N)Cc1ccc(O)cc1 (stereo unspecified)
inactive: Potency [1] | Potency [3] | max response [4] 7.17% | Potency [5] | Potency [6] | Potency [7] | Potency [8] | Potency [9]

O=[N+]([O-])c1cccc2cn[nH]c12
inactive: Potency [1] | Potency [2] | Potency [3] | max response [4] 8.31% | Potency [5] | Potency [6] | Potency [7] | Potency [8] | Potency [9]

C/C(=C\c1ccc(C(=O)O)cc1)c1ccc2c(c1)C(C)(C)CCC2(C)C
inactive: Potency [1] | Potency [2] | Potency [3] | max response [4] 19.4% | max response [13] -16.6% | Potency [5] | Potency [6] | Potency [7] | Potency [8] | Potency [9]
active: Potency [14] 39.8 µM

CNc1cc(NS(=O)(=O)c2ccc(N)cc2)nc(NC)n1
inactive: Potency [1] | Potency [2] | Potency [3] | max response [4] 12.8% | Potency [5] | Potency [6] | Potency [7] | Potency [8] | Potency [9]

CC(=O)C(C)=O
inactive: Potency [1] | Potency [2] | Potency [3] | max response [4] 0.793% | max response [13] -4.3% | Potency [14] | Potency [5] | Potency [6] | Potency [7] | Potency [8] | Potency [9]

Cc1nc(N=Nc2ccc(C(=O)O)cc2)c(COP(=O)(O)O)c(C=O)c1O
inactive: Potency [1] | Potency [2] | Potency [3] | max response [4] 5.37% | Potency [5] | Potency [6] | Potency [7] | Potency [8] | Potency [9]

Cc1nc2n(c(=O)c1CCN1CCC(c3noc4cc(F)ccc34)CC1)CCCC2O (stereo unspecified)
inactive: Potency [1] | Potency [3] | max response [4] 7.08% | Potency [5] | Potency [6] | Potency [7] | Potency [8] | Potency [9]

CN1CC(O)C(O)C(O)C1CO (stereo unspecified)
inactive: Potency [1] | Potency [2] | Potency [3] | max response [4] 11.6% | Potency [5] | Potency [6] | Potency [7] | Potency [8] | Potency [9]

Cc1nc(N=Nc2ccc(S(=O)(=O)O)cc2S(=O)(=O)O)c(COP(=O)(O)O)c(C=O)c1O
98.1%: parasite growth, % of DMSO control [15]
inactive: Potency [1] | Potency [2] | Potency [3] | max response [4] 14.8% | Potency [5] | Potency [6] | Potency [7] | Potency [8] | Potency [9]
213%: parasite growth, % of control (lower = inhibition) [17]
100%: parasite growth remaining, % of DMSO control (lower = more inhibition) [16]
93.6%: growth, % of control [18]

CC(N)(Cc1ccc(O)cc1)C(=O)O (stereo unspecified)
inactive: Potency [1] | Potency [3] | max response [4] -28.2% | Potency [5] | Potency [6] | Potency [7] | Potency [8] | Potency [9]

CC(=O)N[C@@H](Cc1c[nH]c2ccccc12)C(=O)OCc1cc(C(F)(F)F)cc(C(F)(F)F)c1
inactive: Potency [1] | Potency [2] | Potency [3] | max response [4] 12% | Potency [5] | Potency [6] | Potency [7] | Potency [8] | Potency [9]

COc1ccc2c(c1)CCC1C2CC[C@@]2(C)C1CC[C@@H]2NCCCCCCN1C(=O)C=CC1=O (stereo partly specified)
inactive: Potency [1] | Potency [3] | Potency [5] | Potency [6] | Potency [7] | Potency [8] | Potency [9]

CCCCCCC/C=C\CCCCCCCCC(=O)O
inactive: Potency [1] | Potency [2] | Potency [3] | max response [4] 37.6% | Potency [5] | Potency [6] | Potency [7] | Potency [8] | Potency [9]
